# According to PubChem BioAssay (Tox21):
# Records with an inconclusive call do not appear. The source made the active and inactive calls. Calls follow the shape of the dose curve; as a rule, active = well fitted cell-killing curve with a large enough effect in the repeat runs; inconclusive = weak or mixed curves, or effect the other way; inactive = flat fitted curve, though single readings scatter.
# Test: cAMP Responsive Elements (CRE) small molecule agonists, cell-based qHTS assay: qHTS cell viability counter screen (AID 2060914); also: nearly all actives have a fitted effect of over 50% in size
# Conditions: CRE-bla HEK293T viability, CellTiter-Glo luminescence, 5 h; series mostly up to 92.4 µM; activity change, negative = cytotoxicity: at the top concentration
# In short: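 Luminescence read-out (CellTiter-Glo, 30 min RT) of ATP-based viability in CRE-bla HEK 293T cells, run in the same wells as the β-lactamase reporter assay after 3 h compound treatment at 37 °C.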
# % is scaled to controls: 0 for no effect and ±100 for the full control effect.
Compound,"activity change, negative = cytotoxicity",Potency
COC[C@H](C)N(C(=O)CCl)c1c(C)csc1C,-3.18% (inactive),–
N#Cc1cc(Br)c(O)c(Br)c1,-9.16% (inactive),–
CCC(C)c1cc([N+](=O)[O-])cc([N+](=O)[O-])c1OC(=O)C=C(C)C (stereo not given),-15.4% (inactive),–
Cc1ccc2ccccc2c1,-11.9% (inactive),–
c1nc[nH]n1,–,inactive
CC1N=C(N)OC1c1ccccc1 (stereo not given),-2.42% (inactive),–
Nc1ccccc1C(=O)OC/C=C/c1ccccc1,-8.28% (inactive),–
CC1(C)C(C=C(Cl)Cl)C1C(=O)OC(C#N)c1ccc(F)c(Oc2ccccc2)c1 (stereo not given),-18.7% (inactive),–
COc1cc(OC)nc(NC(=O)NS(=O)(=O)c2ncccc2C(=O)N(C)C)n1,-0.191% (inactive),–
O=C(c1ccccc1)C(Cl)Cl,14.1% (inactive),–
COC(=O)C(c1ccccc1)C1CCCCN1 (stereo not given),-10.5% (inactive),–
CCc1cc(OC)c(C[C@H](C)N)cc1OC,-5.45% (inactive),–
O=NN1CCCCCCC1,–,inactive
Clc1ccc(Oc2ccccc2)cc1,-0.765% (inactive),–
ClC(Cl)=C(Cl)C(Cl)=C(Cl)Cl,–,inactive
Cc1cc(C)c(C(=O)P(=O)(c2ccccc2)c2ccccc2)c(C)c1,-13.1% (inactive),–
c1cc[c]([Sb]([c]2ccccc2)[c]2ccccc2)cc1,-5.9% (inactive),–
COc1cc(N)c(Cl)cc1C(=O)NC1CN2CCC1CC2 (stereo not given),5.1% [at 42.5 µM] (inactive),–
O=C(N[C@H]1CN2CCC1CC2)c1ccc2c(c1)OCCO2,-1.5% (inactive),–
CSSC,-6.94% (inactive),–

Compound,"activity change, negative = cytotoxicity",Potency
Oc1ccc2ccc3cccc4ccc1c2c34,0.228% (inactive),–
CN(C)c1nc(=O)n(C2CCCCC2)c(=O)n1C,–,inactive
c1ccc2c(c1)CCNC2,-3.59% (inactive),–
O=[N+]([O-])c1ccc(F)c([N+](=O)[O-])c1,-11.5% (inactive),–
[Cd+2].[Cl-].[Cl-],–,inactive
C=C(C)[C@H]1Cc2c(ccc3c2O[C@@H]2COc4cc(OC)c(OC)cc4[C@@H]2C3=O)O1,–,inactive
CCC1(CC)C(=O)C=CNC1=O,17.2% [at 42.5 µM] (inactive),–
O=[N+]([O-])c1ccccc1CCl,0.0141% (inactive),–
O=S(=O)(NS(=O)(=O)C(F)(F)F)C(F)(F)F,-10.8% (inactive),–
Nc1ccccc1C(=O)OCCc1ccccc1,–,inactive
Clc1cc(Cl)c(Cl)c(Cl)c1,12.7% (inactive),–
COc1cc(OC)nc(Sc2cccc(Cl)c2C(=O)O)n1,6.39% (inactive),–
CC(C)(C)C(O)/C(=C\c1ccc(Cl)cc1Cl)n1cncn1 (stereo not given),-18% (inactive),–
COC[C@@H](NC(C)=O)C(=O)NCc1ccccc1,-25.1% [at 42.5 µM] (inactive),–
CCCCCCCCCCn1cc[n+](C)c1,–,inactive
O=S1OC[C@@H]2[C@H](CO1)[C@]1(Cl)C(Cl)=C(Cl)[C@@]2(Cl)C1(Cl)Cl (stereo not given in full),-21.1% (inactive),–
CCCCOCCOC(C)=O,–,inactive
C=CCC1=C(C)[C@@H](OC(=O)[C@@H]2[C@@H](C=C(C)C)C2(C)C)CC1=O,-13.2% (inactive),–
CC1(C)CCC(Cc2ccc(Cl)cc2)C1(O)Cn1cncn1 (stereo not given),-16.4% (inactive),–
CCCSP(=O)(OCC)SCCC,-14.6% (inactive),–
